{"source": "PubChem BioAssay AID652136", "about": "(The Scripps Research Institute Molecular Screening Center, 2013)", "note": "In all, about 2,400 compounds went through this assay and about 1,900 (79%) were called active. The set was probably picked from earlier hits. The list is a sample of the results. Unmarked numbers belong to inactive results.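 Rule for the calls: active = inhibition above the mean of all tested compounds plus 3 SD (cut at about 3% in these data); inactive = the rest.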"}
{"experiment": "SF-1 AF-2 mutant transactivation artefacts – cell-based, luminescence, counter-screen for DAX1 inhibitor project (AID 652136);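 note: 0% = DAX-1 transfected cells with DMSO and 100% = cells without DAX-1 with DMSO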", "conditions": "HEK293 StAR-luciferase, SF-1 AF2 mutant, at 6.8 µM, stronger effect = higher value"}
{"smiles": "CCCOc1ccc(C(=O)NCCc2ccccc2)cc1", "inhibition": "4.75% (active)"}
{"smiles": "CCOc1ccc(S(=O)(=O)Nc2cccc(C(=O)NCC3(N4CCCCC4)CCCCC3)c2)cc1", "inhibition": "5.11% (active)"}
{"smiles": "Cc1ccnc(NC(=O)CCNS(=O)(=O)c2ccc(C)c(C)c2)c1", "inhibition": "9.35% (active)"}
{"smiles": "COc1cccc(/C=C/C(=O)Nc2ccc3c(c2)OCCO3)c1", "inhibition": "3.61% (active)"}
{"smiles": "O=C(NCC1CCCO1)c1cc2c(s1)CCCC2", "note": "(configuration not stated)", "inhibition": "4.63% (active)"}
{"smiles": "COC(=O)Nc1nc2ccc(C(=O)C3CC3)cc2[nH]1", "inhibition": "-5.19%"}
{"smiles": "COc1ccc(OCc2cc(C(=O)N3CCCC3)no2)c2ccccc12", "inhibition": "6.26% (active)"}
{"smiles": "O=C(NC(=S)Nc1ccc(Cl)cc1Cl)C1CC1", "inhibition": "3.76% (active)"}
{"smiles": "COc1ccc(-c2csc(-c3cccs3)n2)cc1OC", "inhibition": "5.61% (active)"}
{"smiles": "Cc1ccc(-c2nc3ccc(Br)cn3c2Cc2ccccc2C(F)(F)F)cc1", "inhibition": "3.81% (active)"}
{"smiles": "Cc1cccc(NC(=O)/C=C/c2ccc3c(c2)OCO3)n1", "inhibition": "6.21% (active)"}
{"smiles": "COc1ccc(CCOC2OC(CO)C(OC(=O)/C=C/c3ccc(O)c(OC)c3)C(O[C@H]3O[C@@H](C)[C@H](O)[C@@H](O)[C@H]3O)C2O)cc1O", "note": "(some centres not stated)", "inhibition": "1.22%"}
{"smiles": "COc1ccc(Nc2ncc(F)c(N3CCOCC3)n2)cc1", "inhibition": "7.01% (active)"}
{"smiles": "CN1CCN(C(=O)c2ccc(-c3ccc(Br)cc3)o2)CC1", "inhibition": "4.28% (active)"}
{"smiles": "S=C(c1ccc(-c2ccccc2)o1)N1CCCCC1", "inhibition": "5.47% (active)"}
{"smiles": "O=C(O)c1cccc(N=NN2CCCCCC2)c1", "inhibition": "8.65% (active)"}
{"smiles": "CCOc1ccc(-c2nnc(-c3ccco3)o2)cc1", "inhibition": "3.8% (active)"}
{"smiles": "Nc1c(C(=O)Nc2ccc3c(c2)OCCO3)nnn1Cc1ccccc1", "inhibition": "7.14% (active)"}
{"smiles": "CC(C)c1ccc(C=NNc2ccc([N+](=O)[O-])cn2)cc1", "inhibition": "7.98% (active)"}
{"smiles": "CC[C@]1(O)C[C@@H]2CN(CCc3c([nH]c4ccccc34)[C@@](C(=O)OC)(c3cc4c(cc3OC)N(C)[C@H]3[C@@](O)(C(=O)OC)[C@H](OC(C)=O)[C@]5(CC)C=CCN6CC[C@]43[C@@H]65)C2)C1", "inhibition": "-6.49%"}
{"smiles": "O=C(CCc1ccccc1)Nc1ncc([N+](=O)[O-])s1", "inhibition": "1.92%"}
{"smiles": "O=C(NCCc1c[nH]c2ccccc12)c1cc2ccccc2oc1=O", "inhibition": "7.29% (active)"}
{"smiles": "Nc1ccc2nn(-c3ccc(Cl)cc3)nc2c1", "inhibition": "10.2% (active)"}
{"smiles": "CC(Oc1ccccc1[N+](=O)[O-])C(=O)N/N=C/c1ccoc1", "note": "(configuration not stated)", "inhibition": "-0.59%"}
{"smiles": "Cc1nc(NC(=O)c2ccc3c(c2)OCCO3)ccc1Br", "inhibition": "7.07% (active)"}
{"smiles": "COc1ccccc1-c1cc(C(=O)N2CCCCC2)no1", "inhibition": "7.48% (active)"}
{"smiles": "COc1ccc(-c2cn3ccc(C)cc3n2)cc1", "inhibition": "3.87% (active)"}
{"smiles": "C/C(=N\\NC(=O)c1ccccc1F)c1ccccn1", "inhibition": "-9.06%"}
{"smiles": "CCc1ccc(NC(=O)N2CCc3ccccc3C2)cc1", "inhibition": "2.82%"}
{"smiles": "O=C(Nc1ccc(Cl)c(Cl)c1)c1ccccc1NC(=O)C1CC=CCC1C(=O)O", "note": "(configuration not stated)", "inhibition": "4.5% (active)"}
{"smiles": "COc1ccc(C(=O)NCC[N+](C)(C)C)cc1", "inhibition": "1.97%"}
{"smiles": "CC(C)Cc1cc(C(=O)NCCc2ccccc2)no1", "inhibition": "4.55% (active)"}
{"smiles": "Cc1ccc(N/C=C/C(=O)c2ccccc2)cc1C", "inhibition": "4.16% (active)"}
{"smiles": "O=c1oc(/C=C/c2ccccc2)nc2ccccc12", "inhibition": "7.24% (active)"}
{"smiles": "Cc1ccc(-c2nc3ccccc3[nH]2)cc1N", "inhibition": "8.86% (active)"}
{"smiles": "COc1cc(/C=N/O)ccc1OCc1ccc([N+](=O)[O-])cc1", "inhibition": "6.8% (active)"}
{"smiles": "COc1ccc(/C=C/C(=O)Nc2ccc(C34CC5CC(CC(O)(C5)C3)C4)cc2)cc1OC", "inhibition": "-4.01%"}
{"smiles": "CCc1ccc(NC2Nc3cc(C)nn3S2)cc1", "note": "(configuration not stated)", "inhibition": "5.97% (active)"}
{"smiles": "CC1CCCN(c2ccc(C(=O)NCCc3ccccc3)cn2)C1", "note": "(configuration not stated)", "inhibition": "3.59% (active)"}
{"smiles": "CC1CCN(C(=O)COC(=O)c2cc(=O)[nH]c3ccccc23)CC1", "inhibition": "5.98% (active)"}
{"smiles": "O=C(Nc1ccc(NC(=O)c2cccs2)cn1)c1ccco1", "inhibition": "6.87% (active)"}
{"smiles": "Cc1cc(C(=O)NCCc2ccc(Cl)cc2)c(C)o1", "inhibition": "2.83%"}
{"smiles": "CC(C)(O)C#Cc1ccc(CNC[C@H]2O[C@@H](n3cnc4c(=O)[nH]c(N)nc43)[C@H](O)[C@@H]2O)s1", "inhibition": "-0.84%"}
{"smiles": "O=[N+]([O-])c1ccc2oc(-c3cccc(O)c3)nc2c1", "inhibition": "8.65% (active)"}
{"smiles": "O=C(Nc1ccc2c(c1)CCC2)c1ccc(Br)s1", "inhibition": "5.35% (active)"}
{"smiles": "CCC(=O)Nc1ccc(-c2ccc(N3CCCCC3)nn2)cc1", "inhibition": "2.89% (active)"}
{"smiles": "Cc1nn(-c2ccc([N+](=O)[O-])cc2)c(N)c1-c1ccccc1", "inhibition": "6.97% (active)"}
{"smiles": "CN1CCN(c2ccc(NC(=O)c3ccc4c(c3)OCCO4)cc2Cl)CC1", "inhibition": "4.72% (active)"}
{"smiles": "O=c1c2c(nc3cc(-c4cccc(Cl)c4)[nH]n13)CCCC2", "inhibition": "5.64% (active)"}
{"smiles": "COc1cc(OC)c(C(=O)NNC(=O)c2ccc(NS(=O)(=O)c3cccs3)cc2)cc1OC", "inhibition": "-0.43%"}
{"smiles": "O=C(NCC1(N2CCCCC2)CCCCC1)c1ccc(NS(=O)(=O)c2ccc(F)cc2)cc1", "inhibition": "6.24% (active)"}
{"smiles": "Cc1nc2cc(NC(=O)Nc3cccc(F)c3)ccc2n1C", "inhibition": "8.9% (active)"}
{"smiles": "COc1ccc2nc(-c3ccccn3)ccc2c1", "inhibition": "5.03% (active)"}
{"smiles": "C(=N\\Nc1ccc2ccccc2n1)/c1ccc2c(c1)OCO2", "inhibition": "2.84%"}
{"smiles": "COC(=O)c1sc(NC(=O)c2ccc(OC)cc2OC)nc1C", "inhibition": "3.15% (active)"}
{"smiles": "NS(=O)(=O)c1ccc2nc(NC(=O)C3=COCCO3)sc2c1", "inhibition": "5.19% (active)"}
{"smiles": "OC(c1ccccc1)c1nc(-c2cnc3ccccc3c2)cs1", "note": "(configuration not stated)", "inhibition": "6.87% (active)"}
